# Laboratory results taken from PubChem BioAssay (NCATS).
# Values joined by “and” are separate entries in the source; they are usually repeats but may differ in a detail not shown here. Equal entries are not always repeated. A number with no mark means an inactive call. Results filed as inconclusive are left out. Entries that show only a call come without a potency. Active and inactive are the calls of the source. Unless noted, calls come from the whole dose curve; as a rule, active = well fitted curve in the direction sought with a large enough effect; inconclusive = small, poorly fitted or top-dose-only effect, or another doubt; inactive = no such curve, though single readings can be large; an effect the other way counts as inactive or inconclusive.
# How the values were obtained:
# [1] = qHTS assay to identify inhibitors of the type 1 interferon - major histocompatibility complex class I in skeletal muscle: Counter screen cell viability and HiBit confirmation (AID 1347412); conditions: iHSKM muscle cells + IFN-b, HiBiT or CellTiter-Glo, 24 h; HiBiT; note: potency is the fitted concentration of half-maximal effect; nearly all actives have a fitted effect of over 60% in size
# Excerpt: Assay Submitter (PI): Travis B. Kinder Ph.D. & James Inglese Ph.D. Assay Development and Screening Technology Laboratory (ADST) National Center for Advancing Translational Sciences (NCATS), Rockville, MD National Institute of Health (NIH), Bethesda, Maryland Idiopathic inflammatory myopathies, collectively referred to as myositis, are a group of rare autoimmune diseases characterized by skeletal muscle inflammation, weakness, and usually accompanied by systemic pathologies of the skin, lungs, or vasculature. Current immunosuppressive therapies and glucocorticoids are often not curative and are accompanied by harsh side effects, especially in children with juvenile myositis. We initiated a drug repurposing and development program to identify more targeted, less toxic therapeutics to treat myositis. Although its cause is not known, muscle from a subset of patients have an abundance of the inflammatory type 1 interferon (IFN) and a down-stream product major histocompatibility complex class I (MHC class I), which are both thought to contribute to damage and weakness. We conducted quantitative high throughput screening on 6,576 compounds (4,679 unique) through a series of cell-based assays to identify those that inhibit the IFN-stimulated expression of MHC class I in muscle precursor cells (myoblasts). The compound identification and evaluation strategy utilized a primary screen with reporter-tagged MHC class I in genome-engineered myoblasts, ATP content counter screen for viability, HLA-ABC immunofluorescence secondary screen, and HLA-B RT-qPCR tertiary screen. The primary screen utilized CRISPR/Cas9 genome-engineering of immortalized human myoblasts, C25cl48, where a pro-luminescent reporter HiBit was fused to the C-terminus of endogenous MHC class I allele HLA-B*08:01 (HLA-B HiBit myoblasts). HiBit is an 11 amino acid fragment of NanoLuc luminescent reporter (Promega Corporation), and when complexed to the larger LgBit fragment, the reconstituted enzyme produces light in the presence of furimazine substrate (Schwinn et al., 2018). Briefly, HLA-B HiBit myoblasts were plated into 1536-well plates, treated with 4.0 ng/ml human IFN-beta and 650 inhibitory compounds identified from primary screening in a 12-point, 1:3 titration with a high final concentration of 46 uM. Compounds were pinned into duplicate plates, with one for HiBit confirmation and one for ATP content viability assay. After 24 hrs of treatment, cells were assayed by either Nano-Glo HiBiT Lytic Detection System (Promega) or CellTiter Glo (Promega), and luminescence measured by a ViewLux 1430 Ultra HTS (Perkin Elmer). References: Schwinn MK, Machleidt T, Zimmerman K, Eggers CT, Dixon AS, Hurst R, Hall MP, Encell LP, Binkowski BF, Wood K V. 2018. […]
# astro = test: Drug repurposing screens with cells derived from glioblastoma tumor samples (AID 1345199); conditions: viability, ATP luminescence, 48 h; series mostly up to 45.9 µM; note: nearly all actives have a fitted effect of over 40% in size; note: potency is the fitted concentration of half-maximal effect
# Procedure, shortened: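 Four patient lines of CD133+ GBM neurospheres were screened at several concentrations; hits were retested in those lines plus three slower-growing GBM lines, using 48-hour treatment and ATP-based viability.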
# [2] = biological target: Nuclear receptor subfamily 1 group I member 2 (Rattus norvegicus) (UniProt Q9R1A7); test: qHTS assay for small molecule activators of the rat pregnane X receptor (rPXR) signaling pathway (AID 651751; call rule not given here); conditions: rPXR reporter cells, luciferase (One-Glo), 24 h
# [3] = qHTS assay for small molecule activators of the human pregnane X receptor (PXR) signaling pathway (AID 720659; call rule not given here); conditions: DPX-2 HepG2 CYP3A4-luciferase, 24 h; series mostly up to 92.3 µM
# Chain of Nuclear receptor subfamily 1 group I member 2 (Rattus norvegicus) (Q9R1A7 whole entry, looked up): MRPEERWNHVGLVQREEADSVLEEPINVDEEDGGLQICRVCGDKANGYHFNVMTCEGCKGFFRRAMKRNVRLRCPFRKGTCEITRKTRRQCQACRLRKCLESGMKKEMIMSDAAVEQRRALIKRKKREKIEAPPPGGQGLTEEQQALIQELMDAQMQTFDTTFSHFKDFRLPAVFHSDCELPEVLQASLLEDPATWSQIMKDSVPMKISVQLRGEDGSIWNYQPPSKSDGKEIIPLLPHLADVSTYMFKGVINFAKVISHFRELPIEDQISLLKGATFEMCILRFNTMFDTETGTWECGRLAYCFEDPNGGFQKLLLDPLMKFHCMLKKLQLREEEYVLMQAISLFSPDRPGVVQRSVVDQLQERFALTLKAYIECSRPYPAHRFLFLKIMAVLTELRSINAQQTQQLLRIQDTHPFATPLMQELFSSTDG
structure (smiles),measurement,setting,value
C[C@@H]1C[C@@H]([C@H](O)CC2CC(=O)NC(=O)C2)C(=O)[C@@H](C)C1,Potency,[1],701 nM (active) and 222 nM (active)
C[C@H]1C(=O)O[C@@H]2CCN3CC=C(COC(=O)[C@](C)(O)[C@]1(C)O)[C@H]23,Potency,astro,inactive
same,max response,[2],0.678%
same,outcome,[3],inactive
COCC(=O)N(c1c(C)cccc1C)C(C)C(=O)OC (centres undefined),max response,[2],3.13%
CCOP(=S)(OCC)O/N=C(\C#N)c1ccccc1,Potency,astro,inactive
same,max response,[2],-0.568%
C[C@@H]1O[C@@H](O[C@@H]2C=C3CC[C@@H]4[C@H](CC[C@]5(C)[C@@H](c6ccc(=O)oc6)CC[C@]45O)[C@@]3(C)CC2)[C@H](O)[C@H](O)[C@H]1O,Potency,astro,0.0282 µM (active)
same,Potency,[1],12.5 nM (active)
COc1cc(C[C@@H](C)N)c(OC)cc1Br,Potency,astro,inactive
CNC(=O)NC(O)C(Cl)(Cl)Cl (centres undefined),Potency,astro,inactive
CCNc1nc(Cl)nc(NCC)n1,Potency,astro,inactive
same,max response,[2],-3.28%
same,outcome,[3],inactive
CN1C(=O)[C@@H](NC(=O)c2cc3ccccc3[nH]2)N=C(c2ccccc2)c2ccccc21,Potency,astro,inactive
C[N+](C)(C)CCOC(=O)C(O)(c1ccccc1)c1ccccc1,Potency,astro,inactive
CCCCCCCCCCCC[N+](C)(C)CCOc1ccccc1,Potency,astro,20 µM (active)
same,max response,[2],-13.8%
CCCCCCCCC(=O)NCc1ccc(O)c(OC)c1,Potency,astro,inactive
same,max response,[2],2.01%
same,outcome,[3],inactive
CC(=O)OC1(c2ccccc2)CCN(CCc2ccccc2)CC1,Potency,astro,inactive
CNC(C)Cc1ccccc1OC (centres undefined),Potency,astro,inactive
CC(C)[N+](C)(CCC(C(N)=O)(c1ccccc1)c1ccccc1)C(C)C,Potency,astro,inactive
